Source: PubChem (National Center for Advancing Translational Sciences (NCATS))
D2 ag-1: D2 dopamine receptor (human) agonism; HEK293 T-REx D2 cells, calcium flux agonist mode; P14416; 340,000 tested, 0.53% active; AID 485358; activation, % at 2 µM;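 active = activation over 3 SD above normal in the single-dose calcium agonist read, cut at about 30% in these data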; also: 0% is about no effect
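In this primary screen, compounds producing a positive calcium signal within 180 s of addition to tetracycline-induced, force-coupled HEK293 Trex D2 cells are flagged; cells are dye-loaded with a no-wash calcium kit beforehand.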
D2 antagonist: antagonists of human D2 dopamine receptor; HEK293 TREx D2 cells, calcium flux, dopamine EC80; P14416; AID 485344; 340,000 tested, 2% active; inhibition, % at 10 µM; in the data active = inhibition above about 30%; inactive = below that, where a call was filed; also: 0% is about no effect
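Dopamine at EC80 is the agonist stimulus; test compounds precede it by 180 s. Calcium flux read kinetically in a force-coupled, inducible HEK293 T-REx D2 cell line.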
D2 PAM-1: potentiates the human D2 dopamine receptor allosterically; P14416; DiscoveRx D2 beta-arrestin cells, luminescence, 90 min; 100% = 57 uM dopamine signal; potentiation, % (test concentration not listed); 360,000 tested, 0.23% active; in the data active = potentiation above about 50%; inconclusive = mostly about 30% to 49%
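PathHunter beta-arrestin assay in DiscoveRx D2 cells. Compounds were added with an EC20 of dopamine (50 nM final) for 90 min at 37 deg C. Luminescence was read 1 h after detection reagent, with 57 uM dopamine as the EC100 control.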
D2 ag-2: activates the human D2 dopamine receptor. DiscoveRx PathHunter D2 beta-arrestin, luminescence, 90 min; 100% = 57 uM dopamine signal. activation, % (no concentration beside the values). 360,000 tested, 0.084% active. AID 624465; in the data active = activation above about 40%; inconclusive = between about 15% and that limit
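DiscoveRx PathHunter D2 beta-arrestin cells (2,100/well) attached overnight, then compound-stimulated 90 min at 37 C in HBSS/10 mM HEPES/0.1% Tween-20 buffer; beta-galactosidase complementation read by luminescence after 1 h at ambient temperature. Dopamine 57 uM final (EC100) as control.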
D2 PAM-2: D2 dopamine receptor (human) potentiation; P14416; HEK293 T-REx D2, calcium flux, EC20 dopamine potentiation; potentiation, % at 10 µM; 340,000 tested, 0.34% active; AID 485347;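 active = potentiation over 3 SD above the plate norm, cut at about 30% in these data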; also: 0% is about no effect
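Calcium flux readout, no-wash dye, 1 read/s. Inducible HEK293 Trex D2 line, overnight 30 C. Compound alone 180 s (agonist flags), then EC20 dopamine, another 180 s to score potentiation.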
D3 ag: D3 receptor agonism confirmed, beta-arrestin readout | shares compounds with D2 ag-1 | DiscoveRx D3 beta-arrestin cells, luminescence, 90 min | Potency, µM (top dose mostly 76.9 µM), for the others: top-dose activation, actives largely listed as activators | 2,300 tested, 4% active | AID 720506;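 also: potency is read from the fitted curve at half-maximal effect; 100% = dopamine control response; nearly all actives have a fitted effect of over 70% in size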
Target sequence (P35462 whole entry, looked up): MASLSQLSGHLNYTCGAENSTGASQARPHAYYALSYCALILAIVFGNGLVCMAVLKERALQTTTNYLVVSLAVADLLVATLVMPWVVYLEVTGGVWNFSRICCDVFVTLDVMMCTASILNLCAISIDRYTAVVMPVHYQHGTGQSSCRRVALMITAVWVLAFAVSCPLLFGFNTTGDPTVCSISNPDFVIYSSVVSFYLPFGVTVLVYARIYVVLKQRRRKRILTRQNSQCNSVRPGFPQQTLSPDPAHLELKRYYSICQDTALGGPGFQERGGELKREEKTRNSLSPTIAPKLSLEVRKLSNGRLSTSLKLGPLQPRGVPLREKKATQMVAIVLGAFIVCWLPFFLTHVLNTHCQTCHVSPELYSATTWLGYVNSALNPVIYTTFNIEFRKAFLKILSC
D2 ag-3: counter-screen for D3 agonists: human D2 dopamine receptor agonism | AID 720507 | 2,300 tested, 5.9% active | Potency, µM (titrated, usually from 76.9 µM), without a hit: top-dose activation, actives largely listed as activators | DiscoveRx PathHunter D2 beta-arrestin, luminescence, 90 min; response scale: percent relative to full dopamine signal | shares compounds with D2 ag-1; also: potency is read from the fitted curve at half-maximal effect; % of control where 0% means no effect; nearly all actives have a fitted effect of over 70% in size
Starred values were filed as active, the others as inactive; u = inconclusive; x = no result shown. This is a sample that favours compounds with a hit; in the whole collection about 2.4% have one here. Unless noted, calls follow the shape of the dose curve; as a rule, active = well fitted activation curve with a large enough effect; inconclusive = small, poorly fitted or top-dose-only effect; inactive = flat fitted curve, though single readings scatter.

SMILES | D2 ag-1 | D2 antagonist | D2 PAM-1 | D2 ag-2 | D2 PAM-2 | D3 ag | D2 ag-3
Cc1ccccc1CN1CCN(C(=O)c2ccco2)CC1 | 81* | 70* | 26 | 47* | -28 | u | 20µM*
COc1cc(C(CCN2CCN(c3ccccc3)CC2)c2c(OC)cc(OC)c3c(C)cc(=O)oc23)cc(OC)c1OC (stereo not given) | 25 | 12 | -27 | 0 | -15 | -22% | -5%
COc1ccc(OCCCCn2c(CO)nc3ccccc32)cc1 | 1 | 74* | 3 | 10 | 2 | 5% | 4%
CC1(C(=O)NNC(=O)c2cccc([N+](=O)[O-])c2)CC1(Br)Br (stereo not given) | 0 | 2 | -4 | 2 | -4 | x | x
COC(=O)c1cc(S(=O)(=O)NCCc2cccc(C)c2)cn1C | 0 | 11 | 3 | 1 | -9 | x | x
Cc1ccc(S(=O)(=O)N(C)C)cc1NC(=O)c1ccccc1SCC(=O)N1CCCC1 | 0 | -7 | -3 | -1 | -8 | x | x
COc1cccc(-n2cc(CNCc3c(C(=O)N(C)C)nc4ccc(Cl)cn34)cn2)c1 | x | x | -22 | -3 | -21 | 10% | 0%
Oc1ccccc1C=NCC(O)c1ccccc1 (stereo not given) | 4 | -21 | 11 | -1 | 1 | 12% | 6%
Cc1ccccc1N1C(=O)C(Cc2ccc(F)cc2)S/C1=C(\C#N)C(N)=O (stereo not given) | 1 | -2 | 2 | -1 | -3 | x | x
COC(=O)CCC(=O)N1CCCC(C(=O)c2cc(F)ccc2F)C1 (stereo not given) | 0 | 14 | 2 | 5 | -2 | x | x
Cc1cc(Br)ccc1NS(=O)(=O)c1c(C)[nH]c(=O)[nH]c1=O | 0 | 1 | -3 | -4 | 0 | x | x
Cc1cc(-c2cccs2)c2c(N)c(C(=O)c3ccc4c(c3)OCO4)sc2n1 | 41* | -11 | 22 | -12 | -4 | -2% | -3%
O=C(CC1SC(N2CCCCC2)=NC1=O)Nc1ccc(C(=O)O)cc1 (stereo not given) | 0 | -13 | -13 | -4 | -11 | x | x
Cc1cccc(CCN2CCN=C2N(C)C)c1 | x | x | 3 | -5 | x | x | x
COc1ccc(NC(=O)C2CCCN(c3c4c(nc5ncnn35)CCC4)C2)cc1 (stereo not given) | 0 | -7 | -5 | -2 | 9 | x | x
CCc1ccc(CNC(=O)c2cnc3sc(N4CCCC4)nn3c2=O)cc1 | -1 | x | x | x | 14 | x | x
CN(c1ccccc1)S(=O)(=O)c1ccc(NC(=O)c2nc(S(C)(=O)=O)ncc2Cl)cc1 | 6 | 3 | -63 | -11 | 8 | -21% | -11%
COc1cc(CNC(=O)c2cc(-c3ccccc3)n[nH]2)cc(OC)c1OC | 0 | x | x | x | 8 | x | x
CCOc1cc2c(cc1O)C(=NO)CC1C2CCC2(C)C(O)CCC12 (stereo not given) | x | x | 5 | 5 | x | x | x
Cc1ccc2[nH]c(=O)c3cc(C(=O)N(C)Cc4ccco4)sc3c2c1 | 82* | -11 | -1 | -6 | -12 | -3% | -3%
CCN1C=C(Cc2cccs2)C2=C(C1)C(c1cccs1)C(C#N)=C(N)O2 (stereo not given) | 44* | 81* | -18 | -1 | -31 | -4% | 0%
CC(C)Oc1ccc(CN2CCC2(C)C(=O)NCc2cccc3ccccc23)cc1 (stereo not given) | x | x | -17 | -6 | x | x | x
O=S(=O)(CCN1CCN(c2ccccn2)CC1)c1ccc(Cl)cc1Cl | 50* | 12 | -9 | 3 | -6 | 19% | 11%
COc1cccc(CN2CCC(C(=O)N3CCN(c4ccccc4F)CC3)CC2)c1 | 26 | 1 | -10 | 2 | -8 | 3% | 16%
CCOc1ccc(NC(=O)c2c[nH]n3c(=O)cc(C4CCN(C(=O)OC(C)(C)C)CC4)nc23)cc1 | 9 | -8 | -7 | -3 | -7 | 10% | -5%
O=C(c1ccco1)N1CCN(Cc2ccc(F)cc2Cl)CC1 | 79* | 58* | 23 | u | -26 | 29% | u
